Test results: the supplement of paper PMC8728848
The entries come from a sample that favours the strongest signals as a whole.

What was measured:
Experiment in all cases: glycan array binding signal (z-score within array); higher = stronger binding
Conditions in all cases: glycan notation: IUPAC condensed, linker removed
[1] = biological target: GlcNAc(a1-4)Gal(b1-4)GlcNAc(b1-3)Gal(b1-4)GlcNAc
Outline: (§1)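 Negative Z-scores can be read as non-binding. The Z-score is calculated within each array and then averaged across arrays of one protein sequence at different concentrations or buffers and across linkers. Arrays, 3228 in all, were curated from the Consortium for Functional Glycomics database and kept only where the protein sequence was available.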

[2] = biological target: GlcNAc(a1-4)Gal(b1-4)GlcNAc(b1-3)Gal(b1-4)[Fuc(a1-3)]GlcNAc(b1-3)Gal(b1-4)[Fuc(a1-3)]GlcNAc
Outline: as §1

[3] = biological target: GlcNAc(b1-2)Man(a1-3)[GlcNAc(b1-4)][GlcNAc(b1-2)Man(a1-6)]Man(b1-4)GlcNAc(b1-4)[Fuc(a1-6)]GlcNAc
Outline: as §1

[4] = biological target: GlcNAc(b1-3)Gal(b1-3)GalNAc
Outline: as §1

[5] = biological target: GlcNAc(b1-3)Gal(b1-4)GlcNAc(b1-2)Man(a1-3)[GlcNAc(b1-3)Gal(b1-4)GlcNAc(b1-2)Man(a1-6)]Man(b1-4)GlcNAc(b1-4)GlcNAc
Outline: as §1

[6] = biological target: GlcNAc(b1-3)Gal(b1-4)GlcNAc(b1-3)Gal(b1-4)GlcNAc(b1-2)Man(a1-3)[GlcNAc(b1-3)Gal(b1-4)GlcNAc(b1-3)Gal(b1-4)GlcNAc(b1-2)Man(a1-6)]Man(b1-4)GlcNAc(b1-4)[Fuc(a1-6)]GlcNAc
Outline: as §1

[7] = biological target: GlcNAc(b1-3)Gal(b1-4)GlcNAc(b1-3)Gal(b1-4)GlcNAc(b1-2)[GlcNAc(b1-3)Gal(b1-4)GlcNAc(b1-3)Gal(b1-4)GlcNAc(b1-6)]Man(a1-6)[GlcNAc(b1-3)Gal(b1-4)GlcNAc(b1-3)Gal(b1-4)GlcNAc(b1-2)Man(a1-3)]Man(b1-4)GlcNAc(b1-4)[Fuc(a1-6)]GlcNAc
Outline: as §1

[8] = biological target: GlcNAc(b1-3)Gal(b1-4)GlcNAc(b1-3)Gal(b1-4)GlcNAc(b1-3)Gal(b1-4)GlcNAc(b1-2)[GlcNAc(b1-3)Gal(b1-4)GlcNAc(b1-3)Gal(b1-4)GlcNAc(b1-3)Gal(b1-4)GlcNAc(b1-6)]Man(a1-6)[GlcNAc(b1-3)Gal(b1-4)GlcNAc(b1-3)Gal(b1-4)GlcNAc(b1-3)Gal(b1-4)GlcNAc(b1-2)Man(a1-3)]Man(b1-4)GlcNAc(b1-4)[Fuc(a1-6)]GlcNAc
Outline: as §1

[9] = biological target: GlcNAc(b1-3)Gal(b1-4)GlcNAc(b1-6)[Gal(b1-3)]GalNAc
Outline: as §1

[10] = biological target: GlcNAc(b1-3)[GlcNAc(b1-4)][GlcNAc(b1-6)]GlcNAc
Outline: as §1

[11] = biological target: GlcNAc(b1-4)Gal(b1-4)GlcNAc
Outline: as §1

[12] = biological target: Kdn(a2-6)Gal(b1-4)GlcNAc
Outline: as §1

[13] = biological target: Man(a1-2)Man(a1-3)[Man(a1-2)Man(a1-6)]Man(a1-6)[Man(a1-2)Man(a1-2)Man(a1-3)]Man(b1-4)GlcNAc(b1-4)GlcNAc
Outline: as §1

[14] = biological target: Man(a1-2)Man(a1-6)[Man(a1-3)]Man(a1-6)[Man(a1-2)Man(a1-2)Man(a1-3)]Man(b1-4)GlcNAc(b1-4)GlcNAc
Outline: as §1

[15] = biological target: Man(a1-3)[Man(a1-6)]Man(a1-6)[Man(a1-3)]Man
Outline: as §1

[16] = biological target: Neu5Ac(a2-3)Gal(b1-3)GlcNAc(b1-3)Gal(b1-4)GlcNAc
Outline: as §1

[17] = biological target: Neu5Ac(a2-3)Gal(b1-4)GlcNAc(b1-3)Gal
Outline: as §1

[18] = biological target: Neu5Ac(a2-3)Gal(b1-4)GlcNAc(b1-3)Gal(b1-4)GlcNAc(b1-6)[Gal(b1-3)]GalNAc
Outline: as §1

[19] = biological target: Neu5Ac(a2-3)Gal(b1-4)[Fuc(a1-3)]GlcNAc(b1-3)GalNAc
Outline: as §1

[20] = biological target: Neu5Ac(a2-3)Gal(b1-4)[Fuc(a1-3)]GlcNAc(b1-6)[Gal(b1-3)]GalNAc
Outline: as §1

[21] = biological target: Neu5Ac(a2-6)Gal(b1-4)Glc
Outline: as §1

[22] = biological target: Neu5Ac(a2-6)Gal(b1-4)GlcNAc(b1-2)Man(a1-3)[Neu5Ac(a2-3)Gal(b1-4)GlcNAc(b1-2)Man(a1-6)]Man(b1-4)GlcNAc(b1-4)GlcNAc
Outline: as §1

[23] = biological target: Neu5Ac(a2-6)Gal(b1-4)GlcNAc(b1-3)Gal(b1-4)GlcNAc(b1-3)[Neu5Ac(a2-6)Gal(b1-4)GlcNAc(b1-3)Gal(b1-4)GlcNAc(b1-6)]GalNAc
Outline: as §1

[24] = biological target: Neu5Gc(a2-3)Gal(b1-4)GlcNAc(b1-3)Gal(b1-4)GlcNAc(b1-2)Man(a1-3)[Neu5Gc(a2-3)Gal(b1-4)GlcNAc(b1-3)Gal(b1-4)GlcNAc(b1-2)Man(a1-6)]Man(b1-4)GlcNAc(b1-4)GlcNAc
Outline: as §1

B1: BT4246 (Bacteroides thetaiotaomicron), Q89ZX5 (protein)
chain: MGSSHHHHHHENLYFQGHMASDYLDVVPPEQPNIDDAMSSPTRALGFLYSCYGGVSTDLPSAYLGEINSTTDEYVLPYSWNTDGYWGAYAFNTASSTNQDWLWGTTYQYIGQCYLFLQKLENAGSDIASDAEKEQWRAECQFLVAYYHFATLRRYGPIPITDSYIPMDTPTSEYNGRFHFDYCVDWIANQLDEAAKVLPANRTVTNEWGRATSTIAKAVKARLLLYAASPLWNGSFPYPNWQNENFETPGYGKALVSNTYDKSKWERALAACQEALTLATTSGDRELYDDDEYYSRQSLNLPFVPGVADVEDNKEFLKNVMKMRYAVSTRESEGNKEIIWGLSNQFDFYSRYPLRILKKSDGTWHAGYSGVSPTLYTFEHFYTANGKLPEKDLDFTPSSEWFESAGISSREDIIKLNVGREPRFYAWMAFDGGDYGTKFAAGSPLKLEMRNSEMHGYNPSLFNRDHSVTGFLTQKFVDPVTEFYTAGGSTSGTSAPTILFRLAELYLNVAECHAALGNTQEAIDALNPVRERAGIPKLTLADITNNMTIKDWVHNERFVELWNEGHRFFDVRRWAEGAKYFGANKREGLNAEVQSPTFEEFNKRTTVDAPYVWENRMYLNPVFYNEVYKNPQMVQAPGY
[1]
  glycan array binding signal (z-score): -0.394
[2]
  glycan array binding signal (z-score): 3.11
[3]
  glycan array binding signal (z-score): 2.52
[4]
  glycan array binding signal (z-score): -0.081
[5]
  glycan array binding signal (z-score): 0.802
[6]
  glycan array binding signal (z-score): -0.16
[7]
  glycan array binding signal (z-score): 1.52
[8]
  glycan array binding signal (z-score): 0.637
[9]
  glycan array binding signal (z-score): -0.339
[10]
  glycan array binding signal (z-score): -0.635
[11]
  glycan array binding signal (z-score): -0.482
[12]
  glycan array binding signal (z-score): 1.42
[13]
  glycan array binding signal (z-score): -0.169
[14]
  glycan array binding signal (z-score): 1.59
[15]
  glycan array binding signal (z-score): 3.62
[16]
  glycan array binding signal (z-score): 1.07
[17]
  glycan array binding signal (z-score): -0.929
[18]
  glycan array binding signal (z-score): 0.439
[19]
  glycan array binding signal (z-score): 4.68
[20]
  glycan array binding signal (z-score): 2.47
[21]
  glycan array binding signal (z-score): -0.168
[22]
  glycan array binding signal (z-score): -0.62
[23]
  glycan array binding signal (z-score): 3.02
[24]
  glycan array binding signal (z-score): 2.77
